# Pyk2 oligo antag – Pyk2 (human) oligomerization antagonism. Q14289. Q293 cells, Pyk2 FERM NanoBiT luminescence; hits give low values. z-score (the deposit names both 25 µM and 10 µM). actives 0.83% (n = 99,000). AID 1347419;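 active = Z-score of -3 or lower, scaled per plate to the spread of control and sample wells; inactive = z-score above -3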;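 note: negative z-score means lost luminescence so less FERM oligomerization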
# CD11b adhes inh – CD11b/CD18-fibrinogen binding inhibition; actives 0.54% (n = 93,000); P05107+P11215; inhibition, % at 10 µM; AID 1497; K562 CD11b/CD18 adhesion to fibrinogen, ATPlite luminescence; Mn2+ added to activate the integrin;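 active = primary inhibition of 50% or more at 10 µM, then 40% or more on retest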
# CD11b adhes enh – CD11b/CD18-fibrinogen binding enhancement | actives 0.07% (n = 93,000) | AID 1499 | activation, % at 10 µM | K562 CD11b/CD18 adhesion to fibrinogen, ATPlite luminescence;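 active = 10 µM primary screen giving 50% or more activity, confirmed by 40% or more on retest at that dose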
# MRP-1 activ – MRP-1 activation; H69AR cells + doxorubicin, viability rescue, CellTiter-Glo; viability increase, % at 10 µM; actives 0.61% (n = 140,000); AID 799;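 active = viability gain under doxorubicin at or above a set limit, the compound median plus 3 SD, cut at about 4.7% in these data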;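 note: MRP-1 overexpressing cells given doxorubicin 25 µM after compound pretreatment; 18-22 h compound pretreatment then 72 h with doxorubicin before readout; 0% = doxorubicin-only wells and 100% = vehicle-treated cells without doxorubicin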
# Cav32 inh – blocks human Cav3.2 T-type calcium channel | Cav3.2-expressing cells, Fluo-4 calcium fluorescence FDSS; hits give low values | B-score at 10 µM | O95180 | actives 4% (n = 100,000);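 active = single-dose well whose peak fluorescence ratio is a statistical outlier from its plate by either plate-standardised score or position-corrected B-score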
# MRP resist rev – reverses drug resistance mediated by MRP | AID 602 | actives 0.04% (n = 85,000) | differential viability (reversal), % at 10 µM | H69AR cells + 2 uM doxorubicin, CellTiter-Glo, 72 h;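 active = viability drop by adding the cancer drug above about 55%, with treated viability meeting a 40% cutoff, limit read from the data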;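 note: viability without doxorubicin minus viability with 2 µM doxorubicin for each compound; larger differential means the compound sensitizes cells more to doxorubicin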
# Starred values were filed as active, the others as inactive; x = no result shown. A selection: hits, their analogues and other compounds. The true share with any hit is near 4.1%.
SMILES,Pyk2 oligo antag,CD11b adhes inh,CD11b adhes enh,MRP-1 activ,Cav32 inh,MRP resist rev
Cc1cccc(CSCCNC(=O)COc2ccc(Cl)cc2)c1,x,x,x,-1,x,x
Cc1ccc(S(=O)(=O)N2CCN(C(=O)/C=C/c3ccco3)CC2)cc1,x,x,x,-2,x,x
Cc1ccc(Nc2nc(CSc3nnnn3C)cs2)cc1,-0.2,23,-3,5.4*,0.11,25
COc1ccc(NC(=O)CCCN2C(=O)CCC2=O)cc1Cl,-1.3,-8,0,-2,x,-2
CCOc1ccccc1NC(=O)c1ccccc1-c1nc(-c2ccccc2OC)no1,-1.5,8,-5,-1,-4.7*,2
CCc1ccc(-c2nc(CN3CCCC(C(=O)O)C3)c(C)o2)cc1 (stereo unspecified),x,-18,-1,0,0.58,4
CC1CCN(c2ccc(/C=N\Nc3nncn3N)cc2[N+](=O)[O-])CC1,x,x,x,-2,x,x
O=C(NCc1ccc2c(c1)OCO2)C1CC(c2cccc(Br)c2)=NO1 (stereo unspecified),1,-10,-7,0,-9.1*,0
CC(C)C[C@H]1C(=O)N2CCC[C@H]2[C@]2(O)O[C@](NC(=O)C3C=C4c5cccc6[nH]c(Br)c(c56)C[C@H]4N(C)C3)(C(C)C)C(=O)N12 (stereo partly specified),x,x,x,x,-5.6*,x
CCOC(=O)C1=C(CSc2nc(CC)c(C)cc2C#N)OC(N)=C(C#N)C1c1ccc(OC)cc1 (stereo unspecified),-1.1,x,x,-7,-8.4*,10
Cc1ccc2[nH]c(=O)c(CN(CCc3ccccc3)Cc3nnnn3CC3CCCO3)cc2c1 (stereo unspecified),0.47,x,x,-5,-3.6*,-12
O=S(=O)(c1ccccc1)N1CCN(c2cc(-c3ccccc3)nc3ncnn23)CC1,-3.8*,x,x,-2,0.68,2
Cc1cccc2cc3c(N)c(C(=O)Nc4ccc(N5CCOCC5)cc4)sc3nc12,-3.4*,x,x,-2,-2.9,x
CCC(C(=O)NCc1ccco1)N(C(=O)CNS(=O)(=O)c1ccccc1)C1CCCCC1 (stereo unspecified),1.5,4,-2,-1,0.4,1
CCOC(=O)c1c(NC(=O)CSc2nnc3c(n2)[nH]c2ccccc23)sc2c1CCN(C)C2,0.28,x,x,x,0.82,x
CCCCc1nnc(NC(=O)CSc2nc(=O)cc(N)n2-c2cccc(C)c2)s1,-1.2,2,0,6.0*,0.2,-7
COc1ccc(-n2c(Cc3cccn3C)nnc2SCC(=O)Nc2ccc(F)cc2)cc1,x,46,1,-1,-8.6*,-7
O=C(NCc1ccc2c(c1)OCO2)C1CC(=O)N(C2CCCC2)C1 (stereo unspecified),-0.29,x,x,-1,x,x
COc1ccccc1Nc1nc(N)nc(CN2CCN(Cc3ccccc3)CC2)n1,0.29,21,-3,-3,-0.038,-29
Cc1ccc(C(=O)CN2/C(=C(\O)c3ccccc3)C(=O)c3ccccc3S2(=O)=O)c(C)c1,-1.5,0,-1,-5,-5.9*,-17
O=C(NCCSCc1ccc(Cl)cc1Cl)c1ccc(CN2CCOCC2)cc1,0.04,71,-6,-3,-4.3*,x
Cc1nc2nc(-c3cccnc3)[nH]n2c(=O)c1C,-0.64,-18,0,0,x,3
COc1cccc(-n2nc3c(-n4ncc(C#N)c4N)nnc(C)c3c2C)c1,0.02,x,x,-3,0.38,28
COCc1cc(C)nc(N2CCN(c3ccccc3)CC2)c1C#N,0.79,-16,-2,0,-4.5*,13
Cc1ccc2nc(Nc3nc(CSc4nc5ccccc5s4)cc(=O)[nH]3)nc(C)c2c1,x,x,x,11*,x,x
SMILES,Pyk2 oligo antag,CD11b adhes inh,CD11b adhes enh,MRP-1 activ,Cav32 inh,MRP resist rev
CC1SCC(=O)N(CC(=O)Nc2ccc3c(c2)OCO3)C1=O (stereo unspecified),x,-4,14,0,x,x
CCCCCn1c(N2CCN(c3cccc(Cl)c3)CC2)nc2c1c(=O)[nH]c(=O)n2C,0.39,-2,1,-4,-5.4*,15
COc1ccc(-c2nnn(CC(=O)N(Cc3ccccc3Cl)C(C(=O)NCC3CCCO3)c3ccco3)n2)cc1 (stereo unspecified),-1.1,x,x,0,0.086,x
COc1ccc(C(O)c2nccn2C)cc1 (stereo unspecified),0.79,-5,-3,1,-1.7,6
Fc1ccc(C(c2nnnn2C2CCCC2)N(Cc2ccco2)CC2CCCO2)cc1 (stereo unspecified),-1.2,13,-12,0,-4*,-16
C=CCOC(=O)/C(=C\c1cccc2ccccc12)NC(=O)c1ccccc1,-1.4,x,x,-3,-5.2*,x
CCOc1cc(C(=S)N2CCCCC2)ccc1OS(=O)(=O)c1ccc(Br)cc1,0.1,2,4,-2,-4.9*,x
O=C(NNC1=C(C(=O)C(F)(F)F)CCC1)c1ccccc1O,-1.7,-25,-5,2,-6.3*,-9
COc1cccc(C(=O)Nc2cccc(C(=O)NCC(C)C)c2)c1,0.41,x,x,-4,x,x
Cc1ccc(-c2nn(-c3cc(Cl)ccc3[N+](=O)[O-])c(=O)c3ccccc23)cc1C,-0.57,x,x,-2,-4.6*,x
COc1ccc(/C=C/C(=O)NC(=S)Nc2ccc(S(=O)(=O)Nc3ccc(OC)nn3)cc2)cc1,x,x,x,-1,x,x
CC1(c2ccc(OC(F)F)cc2)NC(=O)N(CC(=O)Nc2ccc3c(c2)OCO3)C1=O (stereo unspecified),-0.28,6,3,2,1.6,12
COC(=O)c1ccc(CSc2nc3ccccc3[nH]2)o1,2,x,x,-2,-0.12,10
COc1ccc(/C=N/NC(=O)c2ccoc2C)cc1COc1ccc(Cl)cc1,-0.37,6,4,-5,-6.5*,x
CC(/C=C1\SC(=O)N(CCCC(=O)O)C1=O)=C\c1ccccc1,x,x,x,-3,x,x
COc1ccccc1N1CCN(C(c2ccc(Cl)cc2)c2nnnn2C(C)(C)C)CC1 (stereo unspecified),-2.5,3,-5,-3,-3.8,14
COC(=O)c1ccc(-c2ccc(Cl)cc2)nc1C,x,x,x,1,x,x
COc1ccccc1N(CC(=O)Nc1ccc2c(c1)OCO2)S(=O)(=O)c1ccccc1,-2.2,-12,0,-1,-3.2,7
CCCn1c(CN2CCN(c3cccc(Cl)c3)CC2)nc2c1c(=O)n(C)c(=O)n2C,x,91*,-8,0,-4.8*,31
COCCn1c(SCC(=O)Nc2ccc(Cl)c(S(=O)(=O)N(C)C)c2)nc2ccccc21,-2.4,14,-1,1,-6.2*,x
CCC(C)c1ccc2oc(-c3ccc(NC(=O)c4ncn[nH]4)cc3)nc2c1 (stereo unspecified),-0.01,x,x,-1,-0.051,-10
